Source: PubChem BioAssay (Broad Institute)
MITF TRPM1 HTS: MITF TRPM1 promoter activation in melanoma cells; SK-MEL-5 TRPM1-promoter luciferase, 24 h; % of positive control, neutral wells = 0; activation, % at 12.5 µM; 300,000 tested, 0.75% active;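 active = mean activation of at least 80% with every replicate also reaching 80%; inconclusive = mean reaches 80% but some replicate falls short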;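 also: 0% = neutral control wells and 100% = parthenolide positive control wells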
Wnt act: activators of Wnt/beta-catenin signaling. Wnt/beta-catenin reporter cell assay, activator, plate reader. 300,000 tested, 1.2% active. AID 743398. activation, % at 9.35 µM; in the data active = activation above about 30%, passing the limit was not always enough; inconclusive = no clear call, values can overlap the other calls;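 also: 0% = neutral control wells and 100% = positive control wells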
HSF1 activator: increases HSF-1 driven luciferase reporter signal. NIH3T3-HGL HSF-1 luciferase reporter, MG132, 8 h; 100% = twice DMSO control signal. activation, % at 9 µM. 300,000 tested, 1.7% active;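 active = mean replicate activation of at least 50% with a set share of replicates each reaching 50%; inconclusive = only one of those two conditions met; inactive = mean below 50% and too few replicates reaching it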;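 also: 0% = median of the neutral control wells and 100% = twice that signal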
HSF1 inh: HSF1 inhibition | NIH3T3-HGL HSE-luciferase, MG132-induced, luminescence 8 h; active compounds read low | activity change, negative = inhibition, % at 7.5 µM (by protocol) | 300,000 tested, 0.77% active;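 active = more than half of replicate wells show activity change below -50%, luminescence cut by over half; inconclusive = some wells, but at most half, below -50%; inactive = no replicate well below -50%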;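 also: luciferase reports HSF-1 transcriptional activity via heat shock element; 0% = median of DMSO wells and -100% = zero luminescence signal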
esBAF inh: blocks esBAF chromatin remodeling in mouse ES cells; Bmi1-luciferase knock-in reporter, 24 h; 100% = twice the neutral-well signal; reporter increase, % at 12.5 µM; 350,000 tested, 2% active; AID 602393; in the data active = activation above about 40%; inconclusive = no clear call, values can overlap the other calls;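 also: 0% = median of the plate's neutral control wells and 100% = double that signal; a rise in the Bmi1 reporter signal indicates esBAF inhibition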
Numbers without * were called inactive; ? = inconclusive; nt = not tested or not shown. Sampled rows, rich in hits. Any-hit rate of the full collection: about 3.8%.

SMILES | MITF TRPM1 HTS | Wnt act | HSF1 activator | HSF1 inh | esBAF inh
Cc1noc(C)c1NC(=O)Nc1ccc2c(c1)C(=O)N([C@H](C)CO)C[C@H](C)[C@@H](CN(C)S(=O)(=O)c1ccccc1)OCCCC[C@H](C)O2 | nt | nt | nt | nt | 3
COC(=O)C1=NN(C(=O)c2ccc(Cl)cc2)C(O)(c2ccccc2)C1 (stereo not drawn) | -9 | 7 | 142* | 88 | -5
COc1ccc(S(=O)(=O)N(C)C[C@H]2OCCCC[C@H](C)Oc3ccc(NC(=O)Nc4ccc5c(c4)OCO5)cc3C(=O)N([C@H](C)CO)C[C@H]2C)cc1 | nt | nt | nt | nt | 2
COC(=O)c1sc(NC(=O)COc2ccccc2OC)nc1C | -4 | nt | 15 | 1 | -9
C[C@@H]1CN([C@H](C)CO)C(=O)Cc2cc(NS(=O)(=O)c3cn(C)cn3)ccc2O[C@H]1CN(C)Cc1ccncc1 | nt | nt | nt | nt | 3
COc1ccc(N/C=C2/Sc3ccccc3NC2=O)cc1 | 47 | -1 | 24 | 5 | 53*
CO[C@H]1CN(C)C(=O)c2cccc(C#N)c2OC[C@H]2O[C@H](CC[C@@H]2OC)CCN(C)C(=O)[C@H]1C | nt | nt | nt | nt | 1
Cc1cc(C)n(-c2ncccc2[N+](=O)[O-])n1 | -9 | 21 | 5 | -4 | -5
O=c1cc(-c2ccccc2Cl)oc2cccc(O)c12 | -4 | 6 | -4 | -5 | 28
CCOC(=O)Cc1csc(NC(=O)c2cnc3sc(C)cn3c2=O)n1 | 62 | 3 | 24 | 13 | 47*
COc1ccc(/C=C(/NC(=O)c2ccccc2Cl)C(=O)O)cc1 | 2 | 47* | 26 | 15 | nt
O=C1c2ccccc2S(=O)(=O)N1CC1CC(c2ccc(Cl)cc2)=NO1 (stereo not drawn) | 32 | 46* | 82* | 66 | nt
CN(C)/C=C/C(=O)/C=C/c1ccc(Cl)cc1 | 47 | 71* | -9 | -13 | nt
N#C/C(=N/Nc1ccc([N+](=O)[O-])cc1)C(=N)N1CCCCC1 | 101* | nt | 42 | 38 | nt
Cc1ccc(Sc2nc(C)c([N+](=O)[O-])c(C)c2C#N)cc1 | nt | 1 | 0 | -1 | -11
C[C@H]1CN([C@@H](C)CO)C(=O)Cc2cc(NC(=O)NC3CCCCC3)ccc2O[C@H]1CN(C)Cc1ccncc1 | nt | nt | nt | nt | 4
CN(C)c1cccc(C(=O)OCC(=O)N(Cc2ccccc2)C2CCS(=O)(=O)C2)c1 (stereo not drawn) | 6 | -2 | 10 | 1 | 46*
C[C@@H]1CCCCO[C@H](CN(C)S(C)(=O)=O)[C@H](C)CN([C@H](C)CO)C(=O)c2cc(N(C)C)ccc2O1 | nt | nt | nt | nt | -4
c1cn(CCCNc2ncnc3nc[nH]c23)cn1 | 0 | 1 | 4 | 2 | 3
CC(=NCCc1ccccc1)C1=C(O)CCC1=O | 0 | nt | -55 | -41 | nt
Cn1ncc2cc(NC(=S)NC(=O)c3ccccc3)ccc21 | 58 | nt | 44 | 18 | 48*
CN(C)CC(=O)N[C@@H]1CC[C@H](CCn2cc(C3CC3)nn2)O[C@H]1CO | nt | nt | nt | nt | 4
Cc1noc(C)c1NC(=O)N(C)C[C@@H]1Oc2ccc(NS(C)(=O)=O)cc2CC(=O)N([C@@H](C)CO)C[C@H]1C | nt | nt | nt | nt | -4
CC(=O)N1CCc2c(sc(NC(=O)c3ccc([N+](=O)[O-])o3)c2C#N)C1 | -93 | 67* | -11 | -1 | nt
Fc1cccc(Cl)c1/C=N/Nc1ccccn1 | 35 | 17 | 36 | 22 | 56*
SMILES | MITF TRPM1 HTS | Wnt act | HSF1 activator | HSF1 inh | esBAF inh
COCCCN(Cc1ccco1)C(=O)CSc1nc2ncccc2[nH]1 | 11 | -1 | -64 | -55* | -1
N/C(=N\OC(=O)c1cccc(Cl)c1)c1ccncc1 | 44 | 0 | 42 | 3 | nt
Cc1ccc(S(=O)(=O)NCC[C@@H]2CC[C@@H](NS(=O)(=O)c3ccccc3Cl)[C@@H](CO)O2)cc1 | nt | nt | nt | nt | -4
CC1(C(=O)NS(=O)(=O)c2ccc(C#N)cc2)CCN1C(=O)C1CCCCC1 (stereo not drawn) | nt | -2 | nt | nt | -3
O=C(Nc1ccccc1)c1ccc(-c2ccc(Br)cc2)o1 | nt | 33* | 40 | 5 | 7
C[C@@H]1CN([C@H](C)CO)C(=O)c2cccc(NC(=O)c3cnccn3)c2O[C@H]1CN(C)S(=O)(=O)c1ccccc1 | nt | nt | nt | nt | 1
O=C(/C=C\c1ccco1)NC(=S)Nc1ccccc1O | 88* | 16 | 16 | 5 | nt
CCn1c(O)c(/C=C2\C=Nc3ccccc32)sc1=Nc1ccccc1 | 68 | 0 | 18 | 9 | 67*
